Compound activity (PubChem)
G9a inh = G9a (human) methyltransferase inhibition; 350,000 compounds, 8.8% hits; Potency, µM (doses to about 102 µM), without a hit: top-dose activity, negative = inhibition, hits mostly inhibitors; G9a H3K9 monomethylation, AlphaScreen, 2 h; AID 504332; further: on the % scale 0 is the no-effect control and ±100 the full control effect; nearly all actives have a fitted effect of over 75% in size
Target sequence (Q96KQ7 913-1193 limits assumed): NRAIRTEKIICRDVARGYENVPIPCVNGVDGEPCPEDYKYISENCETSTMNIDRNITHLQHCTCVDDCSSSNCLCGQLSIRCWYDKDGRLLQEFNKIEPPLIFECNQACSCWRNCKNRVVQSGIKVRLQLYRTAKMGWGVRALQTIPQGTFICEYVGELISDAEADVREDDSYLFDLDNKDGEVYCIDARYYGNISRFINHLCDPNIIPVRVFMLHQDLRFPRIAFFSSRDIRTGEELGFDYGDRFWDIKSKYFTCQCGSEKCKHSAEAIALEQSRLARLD
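Readings reflect AlphaScreen signal from monomethyl-H3K9 antibody detection. HMT at 20 nM; substrate b-H3K9 500 nM; cofactor SAM 20 uM; 2 h RT reaction; compounds tested as titrations in qHTS with 15 min preincubation.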
Sfp PPTase inh = Sfp phosphopantetheinyl transferase inhibition. Q9F4F7. Biochemical Sfp PPTase activity, qHTS. Potency, µM, for inactives: largest response in the series, negative = inhibition, usual class: inhibitors. 310,000 compounds, 3.5% hits;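 further: the enzyme is Sfp with the accession as filed and its product quenches rhodamine fluorescence; 0% = enzyme reaction without inhibitor and -100% = no enzyme wells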
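Reaction rates are the 30-min fluorescence difference (ex 525, em 598 nm) in wells containing 15 nM Sfp, 5 uM rhodamine-CoA and 12.5 uM BHQ-2-YbbR at pH 7.6 with 10 mM MgCl2.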
HP1b binding inh = inhibitors of HP1-beta chromodomain binding to methylated histone tails; P83916; AlphaScreen HP1-beta / biotin-H3K9me3 peptide binding; Potency, µM (top dose mostly 114 µM), for inactives: at the highest dose activity change, negative = inhibition, usual class: inhibitors; 390,000 compounds, 0.56% hits; AID 540317; further: nearly all actives have a fitted effect of over 70% in size
Target sequence (P83916 whole entry, looked up): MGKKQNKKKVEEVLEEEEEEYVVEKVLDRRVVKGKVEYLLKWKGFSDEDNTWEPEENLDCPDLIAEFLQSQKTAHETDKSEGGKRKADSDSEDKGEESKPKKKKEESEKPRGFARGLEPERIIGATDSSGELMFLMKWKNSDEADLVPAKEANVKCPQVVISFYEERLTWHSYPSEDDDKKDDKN
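AlphaScreen: HP1-beta (50 nM) preformed 30 min with biotin-H3(1-18)K9me3 peptide (50 nM) in PBS pH 7.4, 0.01% Tween-20. Compound added for 30 min at RT, then streptavidin donor/nickel chelate acceptor beads (10 ug/mL) for 30 min.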
PLK1 PBD block = PLK1 (human) polo-box domain binding inhibition | 360,000 compounds, 2.8% hits | Potency, µM, without a hit: max response, negative = inhibition, usual class: inhibitors | Plk1 PBD binding of FITC phosphopeptide, fluorescence polarization; further: series mostly up to about 57 µM; on the % scale 0 is the no-effect control and ±100 the full control effect; nearly all actives have a fitted effect of over 65% in size
BAZ2B block = blocks human BAZ2B | AID 504333 | AlphaScreen BAZ2B-H3K14Ac peptide displacement | Potency, µM (top dose mostly 114 µM), without a hit: at the highest dose activity change, negative = inhibition, most hits filed as inhibitors | Q9UIF8 | 360,000 compounds, 4.4% hits; further: on the % scale 0 is the no-effect control and ±100 the full control effect; nearly all actives have a fitted effect of over 60% in size
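Compounds, titrated to a top concentration of 110 uM, were incubated 30 min at room temperature with preformed BAZ2B/acetyl-K14 H3 peptide complex (50 nM each). Proximity signal was measured by AlphaScreen after 20 min with beads.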
JMJD2A Tudor inh = blocks the human JMJD2A Tudor domain. O75164. AlphaScreen JMJD2A-Tudor / H3K4me3 peptide binding. Potency, µM (highest dose often 114 µM), without a hit: at the top dose activity change, negative = inhibition, actives largely listed as inhibitors. 390,000 compounds, 4.4% hits. AID 504339; further: on the % scale 0 is the no-effect control and ±100 the full control effect; nearly all actives have a fitted effect of over 50% in size
The depositor's hits bear a star; ? = inconclusive; . = no result shown; ! = not confirmed by another sample; [ ] = remark or other dose. The list is not random: actives were taken first. Their share in the collection is about 12%. The call rests on the fitted dose curve; in most records, active means well fitted curve in the direction sought with a large enough effect; inconclusive means small, poorly fitted or top-dose-only effect, or another doubt; inactive means no such curve, though single readings can be large; an effect the other way counts as inactive or inconclusive. Potency means the concentration at half of the fitted maximal effect.

SMILES	G9a inh	Sfp PPTase inh	HP1b binding inh	PLK1 PBD block	BAZ2B block	JMJD2A Tudor inh
CCCC1(C(=O)OCC)NC(c2ccc(N(C)C)cc2)C2C(=O)N(c3ccccc3)C(=O)C21 (stereo not given)	8.9µM*	12%	4%	0%	-38%	?
COc1ccccc1CNC(=O)C1CCCN(c2nnc(-n3c(C)ccc3C)s2)C1 (stereo not given)	5%[59 µM]	.	3%	.	-13%	-26%
CCN1C(=O)/C(=C\C(=O)c2cccs2)c2cc(Br)ccc21	?	20µM*	22µM*	5.3µM*	16µM*	28µM*
CCC1Sc2ccc(S(=O)(=O)CCC(=O)N3CCc4ccccc43)cc2NC1=O (stereo not given)	.	-13%	4%	-19%	-13%	-15%
COCCNCCCCSc1ccc(Cl)cc1	.	?	-35%	-20%	56µM*	8.9µM*
CCOc1ccc(-n2c(Cc3cc(=O)[nH]c(=O)[nH]3)nnc2SC(C)C)cc1	-8%[59 µM]	5%	21%	-13%	2%	-21%
Cc1cc(-c2ccccc2)nc2cc(C(=O)Nc3ccc(Cl)c(Cl)c3)nn12	?	.	8%	.	?	?
COc1cc(Cl)c(C)cc1NC(=O)c1cc2ccc3cccnc3c2[nH]1	-9%[59 µM]	.	-2%	.	-1%[57.1 µM]	?
Cc1ccc(C(=O)NCC(=O)OCC(=O)NC(C)C2CC3CCC2C3)cc1 (stereo not given)	28µM*	.	28%	-9%	16%	-11%
CN1CCCN(S(=O)(=O)c2ccc(O)c(C(=O)O)c2)CC1	79µM*	9%	22%	3%	-12%	-15%
O=C(N/N=C/c1ccc([N+](=O)[O-])cc1)c1cccc(N2CCCC2=O)c1	?	-1%	11%	-5%	79µM*	-10%
CCOC(=O)C1CCN(C(=O)c2ccccc2NC(=O)C2=C(C)OCCS2)CC1	72%	9%	48%	-5%	-11%	-3%
Cn1c(SCc2ccccc2)nnc1C1CCCNC1 (stereo not given)	?	17%	13%	0%	?	?
CNC(=S)N1N=C(c2ccc(C)cc2)CC1c1ccc(N(C)C)cc1 (stereo not given)	14µM*	?	50µM*	-9%	10µM*	32µM*
Cc1nnc(N/N=C/c2c(Cl)cccc2Cl)n1N	0%	?	55%	-4%	50µM*	-8%
CC(NC(=O)C1CCN(C(=O)c2ccc(-n3ccc4ccccc43)s2)CC1)c1ccccc1 (stereo not given)	3%[59 µM]	.	23%	.	-3%	-3%
Cc1ccc(/C=C2\SC(=S)N(C(Cc3ccccc3)C(=O)O)C2=O)cc1 (stereo not given)	?	-9%	-14%	?	?	?
Nn1c(-c2cccc(Br)c2)n[nH]c1=S	2.2µM*	?	-10%	-17%	?	35µM*
CCn1cc(Cl)c(C(=O)Nc2cccc(C(F)(F)F)c2)n1	52%	29%	22%	?	31%	50µM*
Cc1ccc(COc2ccsc2-c2n[nH]c(=S)n2C)cc1	.	-30%	36%	2%	?	4%
Cc1ccc(-n2nnnc2-c2cnoc2-c2cccc(F)c2)cc1	-1%[59 µM]	12%	22%	21µM*	28%	16µM*
CN1CCN(NC(=O)Nc2ccc(F)cc2)CC1	?	9%	24%	-4%	3%	3%
O=C(O)C(c1ccccc1)N1C(=O)/C(=C\c2ccc(-c3ccc(Br)cc3)o2)SC1=S (stereo not given)	40µM*	-23%	?	-9%	20µM*	20µM*
CCc1cccc2c1NC(=O)C21N2CCCC2C(C(=O)c2ccc3ccccc3c2)C12C(=O)Nc1ccccc12 (stereo not given)	?	23%	?	-19%	?	?
O=C1CCCC(O)=C1N=Nc1ccc(C(=O)O)cc1	8.9µM*	-4%	45µM*	?	22µM*	-12%[11.4 µM]
SMILES	G9a inh	Sfp PPTase inh	HP1b binding inh	PLK1 PBD block	BAZ2B block	JMJD2A Tudor inh
O=C(OCC#CCSc1nnc(-c2ccc([N+](=O)[O-])cc2)o1)c1cccs1	32µM*	5%	-25%	-5%	?	?
COc1cc(/C=C(/C#N)C(=O)NCc2ccccc2)cc(OC)c1OC	.	-2%	52%	-4%	-2%	-3%
COCOc1cccc(CN2CCC2(C)C(=O)Nc2cc(OC)ccc2OC)c1 (stereo not given)	.	.	.	5%	.	.
CCOC(=O)c1c(CC(C)C)csc1NC(=O)COC(=O)c1cnc(C)cn1	.	.	.	-8%	.	.
COc1cc(OC)c(OC)cc1CN1CCc2ccccc2C1	13µM*	-6%	?	-3%	?	56µM*
O=C(COc1cccnc1[N+](=O)[O-])N1CCC(Cc2ccccc2)CC1	.	.	12%	2%	.	-14%
CC(=O)OCC(=O)[C@@]1(O)CCC2C3CCC4=CC(=O)CC[C@]4(C)C3C(O)C[C@]21C (stereo not given in full)	-4%[2.33 µM]	9%	.	.	.	.
O=C(NCc1ccco1)c1ccc2sc([C@@H]3O[C@H](CO)[C@@H](O)[C@H]3O)nc2c1	.	.	.	-1%	.	.
N#Cc1c(SC(C(=O)O)c2ccccc2)nc2c(c1-c1cccs1)CCCC2 (stereo not given)	-33%	-25%	6%	30µM*	-25%	-18%
Cn1c2ccccc2c(=O)c2ccc(C#Cc3ccc(N)cc3)cc21	50µM*	-5%	87%	19%	-26%	23%
O=C(O)c1ccccc1NS(=O)(=O)c1cccc2cccnc12	?	-7%	-4%	-8%	-32%	20µM*
Cc1noc(C)c1CSc1nnc(-c2ccccc2)n1N	3.2µM*	32µM*	?	21µM*	-4%	?
Cc1cn2c(=O)c(S(=O)(=O)NCc3ccc(F)cc3)c(C)nc2s1	6%[59 µM]	.	49%	.	0%	5%
Cc1ccc(Cl)cc1N1CCN(C(=O)c2noc3c2CCCC3)CC1	16%[59 µM]	.	36%	.	45%[57.1 µM]	22%
COC(=O)CCCCCN1C(=O)/C(=C\c2ccncc2)SC1=S	10µM*	-3%	?	-24%	25µM*	45µM*
O=C(Cn1c(SCC(=O)Nc2ccc(F)cc2)nc2ccccc21)NCc1ccc(Cl)cc1	24%[59 µM]	.	32%	.	-15%	2%
O=C(CN1CCOCC1)NNC(=S)Nc1ccc(Cl)cc1	40µM*	16%	31%	0%	?	-13%
NC(=S)N/N=C1\CCOc2ccc(F)cc21	.	89µM*	15%	-14%	-15%	-18%
Cc1cc(N2CCN(Cc3cn(C)nc3-c3cccc(Cl)c3)CC2)cc(C)n1	.	-3%	0%	-8%	45µM*	-15%
